This note sets out measurements from PubChem BioAssay.

Unmarked numbers belong to inactive results.

The nature of this test: change in splice reporter luminescence, either direction, cell-based, HEK293, spliceosome inhibition project, primary screen (AID 1101).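 Also: HEK293 cells carrying a splicing-competent luciferase reporter gene; test concentration not given here.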 The following applies: HEK293 splicing luciferase reporter, 24 h, higher = more signal, called active from +8 up or from −8 down. On the technique in general: A reporter such as luciferase makes a cellular process visible.
As to `CC(=O)OC[C@H]1O[C@@H](ON=C2[C@H]3CCn4c(=O)n(-c5ccccc5)c(=O)n4[C@H]3[C@H](O)[C@@H]3O[C@H]23)[C@H](OC(C)=O)[C@@H](OC(C)=O)[C@@H]1OC(C)=O`, the z-score was 0.764.

Regarding `O=C1CCCC=C1C(O)COCc1ccccc1` (stereo not given), the z-score is -0.0937.

In the case of `C[C@H]1CC[C@@H](C(=O)O)N[C@@H]1c1cccc(N2CCCC2=O)c1`, the z-score was -0.00389.

For `COC(=O)[C@H](C)NC(=O)CCC1CC(OC(=O)NCc2ccc3c(c2)OCO3)CC2(CCCC(COC(=O)NCCCN3CCCC3=O)O2)O1` (stereo not given in full), the z-score is 0.245.

For `CC(C)(C)N1C(=O)[C@H]2[C@@H]3C(=CC[C@H]2C1=O)C(=O)[C@H]1O[C@H]1[C@H]3O`, the z-score was 3.47.

With `CCOC(=O)NN=C1C[C@@H](O)[C@@H](O)[C@@H]2[C@@H]3C(=O)N(C[C@@H]4CCCO4)C(=O)[C@@H]3CC[C@H]12`, the z-score was 0.488.

Take `CC(C)=CCCC(C)=CCON=C1C[C@@H](O)[C@@H](O)[C@@H]2[C@@H]3C(=O)N(Cc4ccc5c(c4)OCO5)C(=O)[C@@H]3CC[C@H]12`: the z-score is 0.294.

Consider `CC(=O)OC[C@H]1O[C@H](CC=NOC(C)CN2CCCCc3nc(C)c(C)cc32)C=C[C@@H]1OC(C)=O` (stereo not given in full), for which the z-score was 0.375.

Consider `CCOC(=O)[C@H](Cc1ccccc1)NC(=O)CCC1CC(OC(=O)NCCc2ccc(F)cc2)CC2(CCCC(COC(=O)NCc3cccc(C(F)(F)F)c3)O2)O1` (stereo not given in full), for which the z-score was -0.891.

With `O=C1C=C[C@@H](O)[C@@H]2[C@@H]3C(=O)N(Cc4ccc5c(c4)OCO5)C(=O)[C@@H]3CC[C@@H]12`, the z-score was -0.5.
